SARS PLpro yeast: SARS-CoV PLP inhibition in yeast; S. cerevisiae expressing SARS-CoV PLpro, growth rescue; Potency, µM (titrated, usually from 32.9 µM), most hits filed as activators; 330,000 tested, 0.19% active; AID 485353; calls by dose curve; further: nearly all actives have a fitted effect of over 55% in size
Pf growth 96h: P. falciparum growth inhibition at 96 hour, primary screen for plastid delayed-death inhibitors; P. falciparum luciferase reporter growth, 96 h; Potency, µM (series often up to 28.7 µM), actives largely listed as inhibitors; 320,000 tested, 6.9% active
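Plates of compound plus infected erythrocytes (2% hematocrit, 0.05% parasitemia final) incubate 96 hours, 37 C, 5% CO2. Detection reagent added; reduced luminescence from the parasites' luciferase reporter flags inhibition.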
NS1 inh: inhibitors of influenza NS1 protein function. Potency, µM (titrated, usually from 46.1 µM). AID 2326. 270,000 tested, 0.4% active; calls by dose curve; further: actives are rising curves; nearly all actives have a fitted effect of over 50% in size
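Growth recovery, yeast-based: influenza A NS1 expressed in S. cerevisiae causes slow growth, and suppressors are detected by OD600. The parent strain without NS1 is used as positive control.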
Pf growth 48h: P. falciparum growth inhibition at 48 hours (one generation); P. falciparum luciferase growth in erythrocytes, 48 h; Potency, µM (titrated, usually from 28.7 µM), actives largely listed as inhibitors; 310,000 tested, 5.9% active; AID 504832
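Firefly luciferase activity from engineered P. falciparum reports growth; inhibitors lower the luminescent signal. Cultures contained 2% hematocrit erythrocytes at 0.1% final parasitemia.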
A number is an active result; i = inactive; ? = inconclusive; nt = not tested or not shown; ! = repeats disagree. Rows were chosen to be rich in hits. Some 10% of all compounds tested hit in one or more screens of this group. Unless noted, the call rests on the fitted dose curve; in most records, active means well fitted inhibition curve with a large enough effect; inconclusive means small, poorly fitted or top-dose-only effect, or another doubt; inactive means no such curve, though single readings can be large or run the other way.

SMILES	SARS PLpro yeast	Pf growth 96h	NS1 inh	Pf growth 48h
Cc1ccc(C(=O)Nc2nnc(COc3ccccc3)s2)cc1	i	?	i	i
CCN(CC)S(=O)(=O)c1ccc(N2CCCCC2)c(NC(=O)/C=C/c2ccc(OC)c(OC)c2)c1	i	10µM	?	9.3µM
Cc1csc(=O)n1CCC(=O)OCC(=O)NNC(=O)c1ccc(Cl)cc1	i	i	nt	i
CC(NC(=O)C12CC3CC(CC(O)(C3)C1)C2)c1ccccc1 (stereo not drawn)	i	i	i	i
O=C1c2ccccc2C(=O)N1CCN1CCOCC1	i	i	i	nt
Cc1ccccc1-n1c(SCc2c(C)noc2C)nnc1-c1c[nH]c2ccccc12	i	15µM	i	?
Cc1nnc(SC(C)C(=O)Nc2ccc3ccccc3c2)n1C (stereo not drawn)	i	i	nt	i
Cc1nc(C)c(-c2ccc(SCC(=O)Nc3cccc(Cl)c3C)nn2)s1	i	i	i	i
c1ccc(CC(Nc2ccccn2)c2ccccc2)cc1 (stereo not drawn)	i	15µM	nt	?
COC(=O)c1ccc(CNCC(=O)Nc2ccc(C(=O)OC)cc2)cc1	i	0.93µM	i	?
COc1ccc(Cc2nnc(NC(=O)c3cccc(F)c3)s2)cc1OC	i	i	i	i
CCCCCSc1cc(O)c(C(CNC)C(C)C)cc1OC (stereo not drawn)	i	0.465µM	i	0.415µM
CN(C(=O)Cn1nc(Cl)ccc1=O)C1CCCN(Cc2ccccc2F)C1 (stereo not drawn)	i	i	i	i
COC(=O)c1ccc(C23CC4(C2)[C@H](CN(C)[C@@H]4c2ccccc2)C3c2ccc(C(F)(F)F)cc2)cc1 (stereo partly drawn)	i	?	i	10µM
COc1ccccc1CCN1CCCC(CN(C)C(=O)CCC(N)=O)C1 (stereo not drawn)	i	i	i	i
CCOC(=O)c1csc(NC(=O)c2cc(=O)c3ccccc3o2)n1	i	0.074µM	nt	i
O=C(Nc1cc(F)ccc1F)N1CCN(c2ccnc3cc(Cl)ccc23)CC1	i	?	i	?
Cc1cc(=O)c2cc(C(=O)c3ccccc3)ccc2[nH]1	i	?	i	13µM
COc1cc(OC)c(C(=O)OCC(=O)NC23CC4CC(CC(C4)C2)C3)cc1OC	i	nt	nt	nt
Cc1ccc(-c2nnn(CC(=O)N(CC(=O)NC3CCCC3)c3ccc(F)c(Cl)c3)n2)o1	i	13.1µM	i	9.28µM
CCOC(=O)Cc1c(C)c2ccc(N(CC)CC)cc2oc1=O	i	i	i	3.7µM
CC(C)COc1ccc(C(=O)Nc2ncn[nH]2)cc1	nt	i	i	i
C#CCOCCOCCOCCNc1nc(N2CCN(C(=O)CCCCCCCCCCNC(=O)Cn3cc(C[C@@H](C)O)nn3)CC2)nc(N2CCN(C(=O)CCCCCCCCCCNC(=O)[C@@H](CCC(=O)O)n3cc(CCCCCN)nn3)CC2)n1	i	?	nt	1µM
O=C(O)C(Cc1ccccc1)N=C(NS(=O)(=O)c1ccccc1)c1ccccc1 (stereo not drawn)	i	nt	nt	nt
Cc1cccn2c(=O)c3cc(C(=O)NCC4CCCO4)c(=N)n(C4CCCCC4)c3nc12 (stereo not drawn)	i	1.3µM	i	?
SMILES	SARS PLpro yeast	Pf growth 96h	NS1 inh	Pf growth 48h
Cc1ccc2cc(CN(CCCO)S(=O)(=O)c3cccc4nsnc34)c(=O)[nH]c2c1	i	4.1µM	?	nt
Cc1cc(N2CCN(C(=O)Nc3ccc(F)cc3F)CC2)c2ccccc2n1	i	14.7µM	i	10.4µM
COc1ccc(-c2csc(N(CCCN(C)C)C(=O)c3ccc(C(C)(C)C)cc3)n2)cc1	i	i	i	13µM
Fc1cccc(CCN2CCNC[C@@H]2CC2CCCCC2)c1	i	?	nt	?
Cc1cccc(NC(=S)N(CCc2ccncc2)C(C)C)c1C	i	?	nt	i
O=C(COC(=O)C1CCN(/C=C/C(=O)C(F)(F)F)CC1)Nc1cccc(F)c1	i	i	i	i
COc1ccccc1C1c2[nH]c3ccccc3c2CCN1Cc1cnc(C)s1 (stereo not drawn)	i	?	i	?
c1ccc(C(c2ccccc2)c2ccn[nH]2)cc1	i	i	i	i
COc1ccccc1OCCNC(=O)CN1C(=O)NC2(CCCC2)C1=O	i	i	nt	?
Cc1ccc(NC(=O)c2ccc(C)c(NC3=NC4CS(=O)(=O)CC4S3)c2)cc1C (stereo not drawn)	i	i	i	i
CC(C)c1csc(CN2CCN(Cc3ccccc3)C(CCO)C2)n1 (stereo not drawn)	i	?	i	i
COc1ccc(CCN(C)CCCC(C#N)(c2cc(OC)c(OC)c(OC)c2)C(C)C)cc1OC (stereo not drawn)	i	5.2µM	i	12µM
COc1ccc(N(C(=O)CS(=O)CC(=O)Nc2ccc(F)cc2)C(C(=O)NC2CCCCC2)c2cccs2)cc1 (stereo not drawn)	i	?	i	i
CCCCCC1CCC(c2ccc(C(N)=O)cc2)CC1 (stereo not drawn)	i	2.9µM	i	i
Cc1ccc(S(=O)(=O)N2CCCCC2)cc1C(=O)Nc1ccccn1	i	2.08µM	i	3.29µM
CC(C)(C)c1ccc(CSc2ccc(S(=O)(=O)N3CCOCC3)cn2)cc1	i	?	nt	10µM
Clc1ccc(C2=C3CCCCn4c(-c5ccccc5)c[n+](c43)C2)cc1	i	?	?	10.4µM
COCCn1nnnc1CN1C2CCCC1CC(NC(C)=O)C2 (stereo not drawn)	i	13µM	i	i
COc1ccc(-c2c(C#Cc3ccsc3)c3ccccc3n2C)cc1	i	3.3µM	?	?
CCOC(=O)C1CCN(CC(C)(C)NS(=O)(=O)c2ccccc2)CC1	i	i	i	i
O=C(c1cc(-c2ccccn2)nc2c(Cl)cccc12)N1CCN(S(=O)(=O)c2ccccc2)CC1	i	i	?	10µM
Nc1nc(N2CCN(C/C=C/c3ccccc3)CC2)nc2ccccc12	i	i	i	12µM
CCn1cc(C2C3=C(CC(C)(C)CC3=O)N(c3ccccc3)C3=C2C(=O)CC(C)(C)C3)c(C)n1	i	8.3µM	i	?
CCNS(=O)(=O)c1ccc(C(=O)OCc2cc(=O)oc3cc(OC)ccc23)cc1	i	i	i	i
O=C1CC(N2CCN(S(=O)(=O)c3ccc([N+](=O)[O-])cc3)CC2)C(=O)N1c1ccccc1F (stereo not drawn)	i	?	nt	?
SMILES	SARS PLpro yeast	Pf growth 96h	NS1 inh	Pf growth 48h
Cc1cccc(CSc2cccc3cccnc23)c1	i	4.65µM	i	i
COc1ccc(-c2cn(CC3CCCCC3)nn2)cc1	i	i	i	i
COc1ccc(-c2cn[nH]c2-c2ccc(OC)cc2O)cc1	i	11.7µM	i	9.28µM
CC(C)c1ccc(NC(=S)NCc2ccc3c(c2)OCO3)cc1	i	i	nt	i
Cc1ccc2[nH]c(=O)c(-c3noc(CC(C)C)n3)cc2c1	i	5.2µM	i	9.3µM
C#CCOCCOCCOCCNc1nc(N2CCN(C(=O)Cn3cc(CCCN=C(N)N)nn3)CC2)nc(N2CCN(C(=O)[C@H]([C@@H](C)CC)n3cc(CCC(=O)O)nn3)CC2)n1	i	i	i	i
O=C1c2ccccc2C(=O)N1CCc1c[nH]c2ccc(O)cc12	i	3.3µM	i	i
COc1ccc(C)cc1NC(=O)CN1CCN(S(=O)(=O)c2ccc3ccccc3c2)CC1	i	12µM	nt	?
CN(Cc1ccccc1)C(=O)c1ccc(NC(=O)Cc2cccc(NC(=O)C3CCCN(C(=O)C4CCC4)C3)c2)cc1 (stereo not drawn)	i	?	nt	9.3µM
CCOC(=O)Cn1c(=NC(=O)C2COc3ccccc3O2)sc2cc(S(N)(=O)=O)ccc21 (stereo not drawn)	i	?	i	i
